Results filed as inconclusive are left out. A call without a number means that no potency is given here. Calls of active or inactive are those of the source. Calls follow the shape of the dose curve; as a rule, active = well fitted inhibition curve with a large enough effect; inconclusive = small, poorly fitted or top-dose-only effect; inactive = flat fitted curve, though single readings scatter.
Potency is read from the fitted curve at half-maximal effect.

The test system of the first experiment is P93_24. In words: qHTS profiling for inhibitors of Plasmodium falciparum proliferation (AID 504749). Also: nearly all actives have a fitted effect of over 60% in size. As to conditions: P. falciparum in erythrocytes, SYBR Green DNA, 72 h; series mostly up to 28.7 µM. The procedure, abridged: (§1)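 Parasite proliferation within erythrocytes, 72 h exposure. Endpoint: SYBR Green I fluorescence after overnight lysis at room temperature. Controls: 0.29 uM artemisinin, DMSO.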
A general note: qHTS replaces the single test concentration by a dilution series.
With `C[N+]1(C)CCC(=C(c2ccccc2)c2ccccc2)CC1`, the Potency entry is “inactive”.
On the same count and under the same terms, as for `CCC(CC)(CC(=O)Nc1cccc(/C=C/c2nc(C3CCC3)cs2)c1)C(=O)O`, the entry is “inactive”.
Still for that read-out and setting: as for `COc1ccc(C(=O)c2ccccc2O)c(O)c1`, the entry is “inactive”.
On the same count and under the same terms, next, `C#C[C@]1(OC(C)=O)CC[C@H]2[C@@H]3CCC4=C/C(=N/O)CC[C@@H]4[C@H]3CC[C@@]21CC`: “inactive”.
For `O=[N+]([O-])c1cccc(S(=O)(=O)NCCNS(=O)(=O)c2cccc([N+](=O)[O-])c2)c1`, the Potency entry was “inactive”.
For `Cc1ncc(CO)c(C=O)c1O`, the Potency entry was “inactive”.
The same measure, in the same setting: as for `CCNC(=O)NCc1cccc(Cl)c1`, the entry is “inactive”.
Still for that read-out and setting: next, `CCOc1ccccc1OCCN[C@H](C)Cc1ccc(OC)c(S(N)(=O)=O)c1`: “inactive”.
Regarding `Oc1ccc(Cl)cc1Cc1cc(Cl)ccc1O`, the Potency result was “inactive”.
`CC(=O)O[C@]1(C(C)=O)CC[C@H]2[C@@H]3C=C(Cl)C4=CC(=O)CC[C@]4(C)[C@H]3CC[C@@]21C`: the Potency is 11.2 µM (active).
On the same count and under the same terms, as for `CCOC(=O)Nc1ccc2c(c1)N(C(=O)CCN1CCOCC1)c1ccccc1S2`, the entry is “inactive”; as for `CC(C)=CCOc1ccc(/C=C/C(=O)c2ccc(OCC=C(C)C)cc2OCC(=O)O)cc1`, “inactive”; as for `O=C(CN1CCN(Cc2ccc3c(c2)OCO3)CC1)N1c2ccccc2Sc2ccccc21`, 8.91 µM (active).
The same measure, in the same setting: next, `CCC(C(=O)OCCOCCN(CC)CC)c1ccccc1` (stereo not given): “inactive”; `Cc1cccc(C)c1NC(=O)CN1CCCCCC1`: “inactive”.
Same read-out and setting: next, `CC(=O)NCCCCCC(=O)O`: “inactive”; `COc1ccc2c(c1)c1c3n2CCN(C)C3=NCC1`: “inactive”.

The next experiment relates to P94_40. The description is as above. The note with it: P. falciparum in erythrocytes, SYBR Green DNA, 72 h; series mostly up to 28.7 µM. The procedure, abridged: as §1
Turning to `C[N+]1(C)CCC(=C(c2ccccc2)c2ccccc2)CC1`, the Potency entry is “inactive”.
Consider `CCN(CC)CCOC(=O)C1(c2ccccc2)CCCC1`, for which the Potency result was “inactive”.
Still for that read-out and setting: as for `CCC(CC)(CC(=O)Nc1cccc(/C=C/c2nc(C3CCC3)cs2)c1)C(=O)O`, the entry is “inactive”; as for `COc1ccc(C(=O)c2ccccc2)c(O)c1`, “inactive”; as for `C#C[C@]1(OC(C)=O)CC[C@H]2[C@@H]3CCC4=C/C(=N/O)CC[C@@H]4[C@H]3CC[C@@]21CC`, “inactive”.
As to `O=[N+]([O-])c1cccc(S(=O)(=O)NCCNS(=O)(=O)c2cccc([N+](=O)[O-])c2)c1`, the Potency result is “inactive”.
The same measure, in the same setting: as for `Cc1ncc(CO)c(C=O)c1O`, the entry is “inactive”.
Take `CCNC(=O)NCc1cccc(Cl)c1`: the Potency entry was “inactive”.
The same measure, in the same setting: next, `CCOc1ccccc1OCCN[C@H](C)Cc1ccc(OC)c(S(N)(=O)=O)c1`: “inactive”; `CC(=O)O[C@]1(C(C)=O)CC[C@H]2[C@@H]3C=C(Cl)C4=CC(=O)CC[C@]4(C)[C@H]3CC[C@@]21C`: 11.2 µM (active).
The same measure, in the same setting: next, `CCOC(=O)Nc1ccc2c(c1)N(C(=O)CCN1CCOCC1)c1ccccc1S2`: “inactive”.
As to `CC[N+](C)(CC)CCOC(=O)C(O)(c1ccccc1)C1CCCCC1` (stereo not given), the Potency result was “inactive”.
With `CC(C)=CCOc1ccc(/C=C/C(=O)c2ccc(OCC=C(C)C)cc2OCC(=O)O)cc1`, the Potency result was “inactive”.
Consider `O=C(CN1CCN(Cc2ccc3c(c2)OCO3)CC1)N1c2ccccc2Sc2ccccc21`, for which the Potency was 8.91 µM (active).
Same read-out and setting: as for `NC(=O)C1(N2CCCCC2)CCN(CCCC(=O)c2ccc(F)cc2)CC1`, the entry is “inactive”; as for `Cc1cccc(C)c1NC(=O)CN1CCCCCC1`, “inactive”; as for `CC(=O)NCCCCCC(=O)O`, “inactive”.
With `CCc1ccc(C(=O)C(C)CN2CCCCC2)cc1` (stereo not given), the Potency result was “inactive”.
With `COc1ccc2c(c1)c1c3n2CCN(C)C3=NCC1`, the Potency result is “inactive”.

The next experiment relates to PAD. Described as above. The note with it: P. falciparum in erythrocytes, SYBR Green DNA, 72 h; series mostly up to 28.7 µM. The method in brief: as §1
Turning to `C[N+]1(C)CCC(=C(c2ccccc2)c2ccccc2)CC1`, the Potency result is “inactive”.
Same read-out and setting: next, `CCN(CC)CCOC(=O)C1(c2ccccc2)CCCC1`: “inactive”.
On the same count and under the same terms, as for `CCC(CC)(CC(=O)Nc1cccc(/C=C/c2nc(C3CCC3)cs2)c1)C(=O)O`, the entry is “inactive”.
The same measure, in the same setting: as for `C#C[C@]1(OC(C)=O)CC[C@H]2[C@@H]3CCC4=C/C(=N/O)CC[C@@H]4[C@H]3CC[C@@]21CC`, the entry is “inactive”; as for `CN(C)CCN1C(=O)c2ccccc2N(C)c2ccccc21`, “inactive”; as for `Cc1ncc(CO)c(C=O)c1O`, “inactive”.
Turning to `CC(C)[N+](C)(C)CC(O)COc1cccc2ccccc12` (stereo not given), the Potency entry was “inactive”.
With `CC(=O)O[C@H]1C[C@@H]2CC[C@@H]3[C@H](CC[C@@]4(C)[C@H]3C[C@H]([N+]3(C)CCCCC3)[C@@H]4OC(C)=O)[C@@]2(C)C[C@@H]1N1CCCCC1`, the Potency entry was “inactive”.
Still for that read-out and setting: as for `CCNC(=O)NCc1cccc(Cl)c1`, the entry is “inactive”.
As to `CCOc1ccccc1OCCN[C@H](C)Cc1ccc(OC)c(S(N)(=O)=O)c1`, the Potency entry was “inactive”.
Still for that read-out and setting: next, `CCOC(=O)Nc1ccc2c(c1)N(C(=O)CCN1CCOCC1)c1ccccc1S2`: “inactive”.
Same read-out and setting: as for `CC[N+](C)(CC)CCOC(=O)C(O)(c1ccccc1)C1CCCCC1` (stereo not given), the entry is “inactive”; as for `CC(C)=CCOc1ccc(/C=C/C(=O)c2ccc(OCC=C(C)C)cc2OCC(=O)O)cc1`, “inactive”.
The same measure, in the same setting: as for `O=C(CN1CCN(Cc2ccc3c(c2)OCO3)CC1)N1c2ccccc2Sc2ccccc21`, the figure is 12.6 µM (active).
For the molecule `CCC(C(=O)OCCOCCN(CC)CC)c1ccccc1` (stereo not given), the Potency entry is “inactive”.
Same read-out and setting: next, `O=C(NC1CCN(CCc2c[nH]c3ccccc23)CC1)c1ccccc1`: “inactive”; `NC(=O)C1(N2CCCCC2)CCN(CCCC(=O)c2ccc(F)cc2)CC1`: “inactive”; `CN1CCC(OC(c2ccccc2)c2ccccc2)CC1`: “inactive”.
The same measure, in the same setting: next, `Cc1cc2c(OCC(CNC(C)(C)C)OC(=O)c3ccccc3)cccc2[nH]1` (stereo not given): “inactive”.
Still for that read-out and setting: as for `Cc1cccc(C)c1NC(=O)CN1CCCCCC1`, the entry is “inactive”; as for `CC(=O)NCCCCCC(=O)O`, “inactive”; as for `CCc1ccc(C(=O)C(C)CN2CCCCC2)cc1` (stereo not given), “inactive”.
For `CN(C)CCOC(c1ccc(Cl)cc1)c1ccccn1` (stereo not given), the Potency entry is “inactive”.
In the case of `COc1ccc2c(c1)c1c3n2CCN(C)C3=NCC1`, the Potency entry was “inactive”.

The record behind these values is PubChem BioAssay (NCATS).
